In the library only some 6.5% were active in any assay of this set; here they are far more common.
Marburg entry inh – qHTS for inhibitors of binding or entry into cells for Marburg Virus | Potency, µM (titrated, usually from 37.8 µM), for inactives: at the highest dose activity change, negative = inhibition, actives largely listed as inhibitors | Marburg virus pseudotyped entry inhibition, cell reporter | AID 540276, 2011 | 300,000 tested, 1.8% active; calls by dose curve; tested in HEK293 cells; further: potency means the concentration at half of the fitted maximal effect
VACV mCherry inh – qHTS for Stage-Specific Inhibitors of Vaccinia Orthopoxvirus: mCherry Reporter Primary qHTS. Vaccinia virus mCherry reporter infection, fluorescence. Potency, µM (highest dose often 36.5 µM), for inactives: at the highest dose activity change, negative = inhibition, hits mostly inhibitors. 310,000 tested, 0.63% active. AID 720579, 2013; calls by dose curve; tested in A549 cells; further: potency means the concentration at half of the fitted maximal effect; nearly all actives have a fitted effect of over 35% in size
Vaccinia Venus – qHTS for Stage-Specific Inhibitors of Vaccinia Orthopoxvirus: Venus Reporter Primary qHTS. Vaccinia virus Venus reporter expression, fluorescence. 330,000 tested, 0.46% active. AID 720580, 2013. Potency, µM (series often up to 36.5 µM), for the others: at the top dose activity change, negative = inhibition, hits mostly inhibitors; calls by dose curve; tested in A549 cells; further: potency means the concentration at half of the fitted maximal effect; nearly all actives have a fitted effect of over 30% in size
FMDV antiviral – High Throughput Screening for Foot and Mouth Disease Virus Antivirals; Potency, µM (highest dose often 57.9 µM), for the others: at the highest dose activity change, negative = inhibition, hits mostly inhibitors; 410,000 tested, 1.2% active; FMDV antiviral cell-based qHTS; calls by dose curve; tested in HEK293T cells; further: read-out not given here; potency means the concentration at half of the fitted maximal effect; nearly all actives have a fitted effect of over 45% in size
HCMV antiviral – qHTS Assay for inhibitors of the human cytomegalovirus (HCMV); HFF cells, HCMV-luciferase reporter, 72 h; stronger effect = lower value; 410,000 tested, 4.5% active; activity change, negative = inhibition, % at 57.5 µM; AID 1259415, 2018; in the data active means activity change below about -60%; inconclusive means no clear call, values can overlap the other calls; inactive means above about -39%
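Luciferase read-out from HCMV-luciferase-infected HFFs (MOI 1 PFU/cell) 72 h post infection at 37C; compounds added after 16 h cell attachment; activity normalized between buffer-only basal and Salinomycin (10uM) inhibitor controls.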
Lassa entry inh – qHTS for Inhibitors of binding or entry into cells for Lassa Virus. Lassa virus pseudotype entry inhibition, cell reporter. 300,000 tested, 1.2% active. Potency, µM (top dose mostly 37.9 µM), for inactives: at the highest dose activity change, negative = inhibition, actives largely listed as inhibitors; calls by dose curve; tested in HEK293 cells; further: potency means the concentration at half of the fitted maximal effect; nearly all actives have a fitted effect of over 50% in size
Numbers without * were called inactive; [ ] = dose if it differs, or a comment. On the % scale 0 is the no-effect control and ±100 the full control effect.

What do the screens show for `Cc1ccc(CN2C(=O)C(=O)c3cc(C)ccc32)cc1`?
VACV mCherry inh: -28%; Vaccinia Venus: -27%; FMDV antiviral: 9%; HCMV antiviral: inconclusive

Results for COc1c(/C=N/Nc2ccc(C(=O)O)cc2)c(CCN(C)C(C)=O)cc2c1OCO2 ?
FMDV antiviral: -29%; HCMV antiviral: inconclusive

How did COc1cc(OC)c(OC)cc1CN1CCCC(c2nc(C)ncc2-c2ccc(F)cc2)C1 (centres undefined) do in these assays?
VACV mCherry inh: -1%; Vaccinia Venus: -14%; FMDV antiviral: -10%

Results for CN(C)CC/C=C1/c2ccc(F)cc2Sc2ccc(Cl)cc21 ?
Marburg entry inh: 13µM*; VACV mCherry inh: -1%[7.34 µM]; Vaccinia Venus: 3%[7.34 µM]; FMDV antiviral: -14%; HCMV antiviral: -3; Lassa entry inh: inconclusive

What do the screens show for `Cc1cccc(NS(=O)(=O)c2ccc3[nH]c4c(c3c2)CCCCCC4)c1`?
VACV mCherry inh: -19%[7.34 µM]; Vaccinia Venus: -16%[7.34 µM]; FMDV antiviral: 27%; HCMV antiviral: -103*; Lassa entry inh: -20%[46.1 µM]

What do the screens show for `S=C(NCc1cccs1)Nc1cccc(Cl)c1Cl`?
Marburg entry inh: 0%; VACV mCherry inh: inactive; Vaccinia Venus: -16%; FMDV antiviral: 47%; HCMV antiviral: -79*; Lassa entry inh: inconclusive

Results for COc1ccc(-c2csc(NC(=O)CS(=O)(=O)c3ccccc3)n2)cc1 ?
Marburg entry inh: inconclusive; VACV mCherry inh: -8%; Vaccinia Venus: -16%; FMDV antiviral: inconclusive; HCMV antiviral: 12; Lassa entry inh: inconclusive

How did CCCC(=O)N(c1ccc(OCC)cc1)S(=O)(=O)c1ccc2c3c(cccc13)C(=O)N2C do in these assays?
Marburg entry inh: inconclusive; VACV mCherry inh: -10%; Vaccinia Venus: -4%; FMDV antiviral: 5%; HCMV antiviral: -34; Lassa entry inh: inconclusive

How did CC1(C)Oc2ccc3ccc(=O)oc3c2-c2cn[nH]c21 do in these assays?
Marburg entry inh: -17%; Vaccinia Venus: inconclusive; FMDV antiviral: 6%; HCMV antiviral: -81*; Lassa entry inh: inconclusive

What do the screens show for `O=C(OCc1nc2scc(-c3ccccc3)c2c(=O)[nH]1)c1cc([N+](=O)[O-])ccc1Cl`?
Marburg entry inh: 13%; VACV mCherry inh: -15%; Vaccinia Venus: -8%; FMDV antiviral: 40µM*; HCMV antiviral: -24; Lassa entry inh: 0%

Results for COc1ccccc1/C=C/C(=O)OCC(=O)Nc1c(C)nn(-c2ccccc2)c1C ?
FMDV antiviral: -26%; HCMV antiviral: 0

How did Cc1ccc(NC(=O)N2CCN(c3cc(-c4noc(C)n4)ccc3C)CC2)c(C)c1 do in these assays?
VACV mCherry inh: 1%; Vaccinia Venus: -5%; FMDV antiviral: -2%; HCMV antiviral: 8; Lassa entry inh: inconclusive

Results for Cc1n[nH]c2c([N+](=O)[O-])c(=O)[nH]c(=O)n12 ?
Marburg entry inh: inconclusive; VACV mCherry inh: -8%; Vaccinia Venus: -6%; FMDV antiviral: 2%; HCMV antiviral: -71*; Lassa entry inh: 17%

Results for CN(C)C(=O)CSc1nc2ccc(N3C(=O)c4ccccc4C3=O)cc2s1 ?
FMDV antiviral: 1%; HCMV antiviral: -65*

What do the screens show for `CC(Oc1ccc(F)cc1)C(=O)Nc1ccc2ccccc2c1` (centres undefined)?
Marburg entry inh: 12µM*; FMDV antiviral: 9%; HCMV antiviral: -67*; Lassa entry inh: inconclusive

Results for CCc1ccc2c(CN3CCN(S(=O)(=O)c4cccs4)CC3)cc(=O)oc2c1 ?
Marburg entry inh: inconclusive; VACV mCherry inh: -26%; Vaccinia Venus: inconclusive; FMDV antiviral: inconclusive; HCMV antiviral: -12; Lassa entry inh: 2.5µM*

What do the screens show for `O=[N+]([O-])c1ccc(Sc2nnnn2-c2ccccc2)c(Cl)c1`?
Marburg entry inh: -26%; FMDV antiviral: inconclusive; HCMV antiviral: -73*; Lassa entry inh: -3%
